Experimental data published in PMC4081100, “A DNA-binding-site landscape and regulatory network analysis for NAC transcription factors in Arabidopsis thaliana”.

Columns and labels:
Assay in all cases: universal protein binding microarray (PBM); transcription factors of Arabidopsis thaliana; high values mean tight binding
GST-ANAC092(1-176) = biological target: T1, GST-ANAC092(1-176) (Arabidopsis thaliana, UniProt Q9FKA0 1-176); settings: protein: recombinant; tags: GST; chain copies: 2; dsDNA, one strand shown
T1 sequence: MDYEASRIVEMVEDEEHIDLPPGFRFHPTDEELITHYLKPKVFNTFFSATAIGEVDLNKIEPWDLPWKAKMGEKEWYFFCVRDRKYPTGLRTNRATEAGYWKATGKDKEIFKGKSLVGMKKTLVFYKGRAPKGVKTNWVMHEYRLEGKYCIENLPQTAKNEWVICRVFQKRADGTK
Outline: (§1)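 Cells were induced to make GST-tagged NAC-domain, full-length or DNA-binding-domain proteins, and zinc acetate was added for zinc-finger proteins. These proteins were purified on glutathione–Sepharose 4B, quantified by A280 or anti-GST western blot, and applied in duplicate at 200 to 500 nM final to custom all-10-mer Agilent 4 × 180K arrays that primer extension had made double-stranded. Binding is given as the normalised enrichment score (E-score) for scored gapped and ungapped 8-mers.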

GST-ANAC019 NAC domain = biological target: T2, GST-ANAC019 NAC domain (Arabidopsis thaliana, UniProt Q9C932 14-162); settings: protein: recombinant; tags: GST; chain copies: 2; dsDNA, one strand shown
T2 sequence: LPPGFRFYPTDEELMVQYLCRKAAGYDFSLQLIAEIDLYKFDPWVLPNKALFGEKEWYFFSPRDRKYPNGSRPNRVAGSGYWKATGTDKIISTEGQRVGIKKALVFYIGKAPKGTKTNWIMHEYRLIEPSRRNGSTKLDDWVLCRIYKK
Outline: as §1

GST-ANAC055(1-171) = biological target: T3, GST-ANAC055(1-171) (Arabidopsis thaliana, UniProt Q9LDY8 1-171); settings: protein: recombinant; tags: GST; chain copies: 2; dsDNA, one strand shown
T3 sequence: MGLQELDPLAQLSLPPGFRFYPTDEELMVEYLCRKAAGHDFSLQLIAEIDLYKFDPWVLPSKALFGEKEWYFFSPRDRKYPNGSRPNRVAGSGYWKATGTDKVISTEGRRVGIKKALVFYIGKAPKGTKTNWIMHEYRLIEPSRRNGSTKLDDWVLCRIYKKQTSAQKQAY
Outline: as §1

GST-ATAF1 NAC domain = biological target: T4, GST-ATAF1 NAC domain (Arabidopsis thaliana, UniProt Q39013 7-158); settings: protein: recombinant; tags: GST; chain copies: 2; dsDNA, one strand shown
T4 sequence: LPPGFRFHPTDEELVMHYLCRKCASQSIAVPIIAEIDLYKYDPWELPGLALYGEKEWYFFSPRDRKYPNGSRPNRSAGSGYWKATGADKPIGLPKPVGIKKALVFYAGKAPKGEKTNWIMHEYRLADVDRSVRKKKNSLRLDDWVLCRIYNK
Outline: as §1

[1] = biological target: T5, GST-ANAC092(1-285) full length (Arabidopsis thaliana, UniProt Q9FKA0 1-285); settings: protein: recombinant; tags: GST; chain copies: 2; dsDNA, one strand shown
T5 sequence: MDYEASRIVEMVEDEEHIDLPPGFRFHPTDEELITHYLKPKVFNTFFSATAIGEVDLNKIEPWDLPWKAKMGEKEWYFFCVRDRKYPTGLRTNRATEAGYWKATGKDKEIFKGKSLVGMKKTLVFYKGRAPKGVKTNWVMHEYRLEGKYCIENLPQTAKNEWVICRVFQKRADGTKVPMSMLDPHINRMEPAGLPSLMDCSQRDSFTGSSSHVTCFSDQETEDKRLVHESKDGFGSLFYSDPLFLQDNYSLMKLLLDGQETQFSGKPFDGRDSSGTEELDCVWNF
Outline: as §1

GST-NAP(1-166) = biological target: T6, GST-NAP(1-166) (Arabidopsis thaliana, UniProt O49255 1-166); settings: protein: recombinant; tags: GST; chain copies: 2; dsDNA, one strand shown
T6 sequence: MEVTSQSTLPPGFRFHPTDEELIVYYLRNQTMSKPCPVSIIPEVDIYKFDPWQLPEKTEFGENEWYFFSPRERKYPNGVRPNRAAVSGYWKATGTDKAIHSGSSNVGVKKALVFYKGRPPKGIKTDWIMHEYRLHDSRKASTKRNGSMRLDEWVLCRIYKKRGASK
Outline: as §1

GST-NST2(1-184) = biological target: T7, GST-NST2(1-184) (Arabidopsis thaliana, UniProt Q9M274 1-184); settings: protein: recombinant; tags: GST; chain copies: 2; dsDNA, one strand shown
T7 sequence: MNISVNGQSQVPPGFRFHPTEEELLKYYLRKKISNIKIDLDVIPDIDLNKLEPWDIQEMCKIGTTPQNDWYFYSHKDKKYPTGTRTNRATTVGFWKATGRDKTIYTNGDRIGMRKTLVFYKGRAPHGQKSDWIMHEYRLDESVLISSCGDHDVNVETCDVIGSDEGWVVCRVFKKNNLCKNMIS
Outline: as §1

GST-NTL8 NAC domain = biological target: T8, GST-NTL8 NAC domain (Arabidopsis thaliana, UniProt Q9XIN7 14-156); settings: protein: recombinant; tags: GST; chain copies: 2; dsDNA, one strand shown
T8 sequence: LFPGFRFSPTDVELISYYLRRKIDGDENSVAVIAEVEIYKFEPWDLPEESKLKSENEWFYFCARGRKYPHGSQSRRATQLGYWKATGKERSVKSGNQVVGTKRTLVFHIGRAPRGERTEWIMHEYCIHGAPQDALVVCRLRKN
Outline: as §1

GST-SND1(1-203) = biological target: T9, GST-SND1(1-203) (Arabidopsis thaliana, UniProt Q9LPI7 1-203); settings: protein: recombinant; tags: GST; chain copies: 2; dsDNA, one strand shown
T9 sequence: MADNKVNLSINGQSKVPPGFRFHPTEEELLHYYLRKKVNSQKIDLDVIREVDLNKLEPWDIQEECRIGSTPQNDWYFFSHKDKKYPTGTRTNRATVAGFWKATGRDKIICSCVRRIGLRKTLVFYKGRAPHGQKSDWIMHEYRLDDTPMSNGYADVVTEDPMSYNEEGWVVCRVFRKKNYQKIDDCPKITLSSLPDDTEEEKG
Outline: as §1

GST-VND3 NAC domain = biological target: T10, GST-VND3 NAC domain (Arabidopsis thaliana, UniProt Q9FH59 12-162); settings: protein: recombinant; tags: GST; chain copies: 2; dsDNA, one strand shown
T10 sequence: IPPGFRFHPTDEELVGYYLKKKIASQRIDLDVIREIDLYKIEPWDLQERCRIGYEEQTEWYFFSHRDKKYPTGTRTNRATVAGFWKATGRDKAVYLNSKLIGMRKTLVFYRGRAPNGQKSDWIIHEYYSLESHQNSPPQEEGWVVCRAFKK
Outline: as §1

GST-VND7 NAC domain = biological target: T11, GST-VND7 NAC domain (Arabidopsis thaliana, UniProt Q9C8W9 9-158); settings: protein: recombinant; tags: GST; chain copies: 2; dsDNA, one strand shown
T11 sequence: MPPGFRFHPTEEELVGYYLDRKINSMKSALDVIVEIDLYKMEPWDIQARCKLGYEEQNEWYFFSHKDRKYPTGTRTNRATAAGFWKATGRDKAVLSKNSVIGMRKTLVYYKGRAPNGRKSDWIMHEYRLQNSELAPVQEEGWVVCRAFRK
Outline: as §1

GST-WRKY1(266-371) = GST-WRKY1(266-371) (Arabidopsis thaliana, UniProt Q9SI37 266-371); settings: protein: recombinant; tags: GST; dsDNA, one strand shown
GST-WRKY1(266-371), sequence (Q9SI37 266-371): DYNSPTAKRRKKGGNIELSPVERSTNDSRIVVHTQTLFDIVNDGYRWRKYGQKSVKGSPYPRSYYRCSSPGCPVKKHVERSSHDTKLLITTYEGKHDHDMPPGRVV
Outline: as §1

GST-NTL6(1-168) = GST-NTL6(1-168) (Arabidopsis thaliana, UniProt Q9SCK6 1-168); settings: protein: recombinant; tags: GST; chain copies: 2; dsDNA, one strand shown
GST-NTL6(1-168), sequence (Q9SCK6 1-168): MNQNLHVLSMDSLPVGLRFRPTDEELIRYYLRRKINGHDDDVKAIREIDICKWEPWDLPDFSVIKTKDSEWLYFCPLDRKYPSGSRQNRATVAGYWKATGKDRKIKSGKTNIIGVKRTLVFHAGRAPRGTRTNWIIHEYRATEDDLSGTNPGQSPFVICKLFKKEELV
Outline: as §1

| Sequence | binding signal (GST-ANAC092(1-176)) [E-score] | binding signal (GST-ANAC019 NAC domain) [E-score] | binding signal (GST-ANAC055(1-171)) [E-score] | binding signal (GST-ATAF1 NAC domain) [E-score] | binding signal [1] [E-score] | binding signal (GST-NAP(1-166)) [E-score] | binding signal (GST-NST2(1-184)) [E-score] | binding signal (GST-NTL8 NAC domain) [E-score] | binding signal (GST-SND1(1-203)) [E-score] | binding signal (GST-VND3 NAC domain) [E-score] | binding signal (GST-VND7 NAC domain) [E-score] | binding signal (GST-WRKY1(266-371)) [E-score] | binding signal (GST-NTL6(1-168)) [E-score] |
| --- | --- | --- | --- | --- | --- | --- | --- | --- | --- | --- | --- | --- | --- |
| ACGCAAGG | 0.399 | 0.084 | 0.106 | 0.106 | 0.448 | 0.2 | 0.226 | 0.152 | 0.39 | 0.122 | 0.128 | 0.201 |  |
| CTTGCGTA | 0.471 | 0.382 | 0.306 | 0.317 | 0.474 | 0.386 | 0.332 | 0.0618 | 0.479 | 0.416 | 0.394 | 0.0686 |  |
| ACACGATA | 0.38 | 0.324 | 0.261 | 0.267 | 0.417 | 0.183 | 0.27 |  | 0.266 | 0.273 | 0.248 |  | 0.127 |
| CACGTCAA | 0.444 | 0.38 | 0.324 | 0.248 | 0.448 | 0.299 | 0.252 |  | 0.313 | 0.332 | 0.278 | 0.403 |  |
| AGTTTGAC |  | 0.068 | 0.118 | 0.122 |  |  |  |  | 0.069 | 0.0521 | 0.095 | 0.48 | 0.0778 |
| CAAAGTCA |  |  | 0.0622 |  | 0.0505 |  |  |  | 0.0515 | 0.0817 | 0.0536 | 0.454 |  |
| GACTTTTA |  | 0.0971 | 0.051 | 0.17 | 0.141 |  |  |  | 0.0841 | 0.0985 | 0.149 | 0.414 |  |
| GACGCAAA | 0.382 | 0.0555 |  | 0.0741 | 0.411 | 0.233 | 0.123 |  | 0.289 | 0.135 | 0.099 | 0.117 |  |
| ACGCAACC | 0.483 | 0.455 | 0.421 | 0.428 | 0.492 | 0.478 | 0.434 | 0.146 | 0.481 | 0.416 | 0.443 | 0.107 |  |
| GCGTAATA | 0.318 | 0.0565 | 0.189 | 0.0519 | 0.324 | 0.109 | 0.306 |  | 0.422 | 0.203 | 0.246 |  | 0.0582 |
| AATAGCGT | 0.39 |  | 0.138 | 0.114 | 0.412 | 0.121 | 0.261 |  | 0.383 | 0.119 | 0.191 | 0.0558 |  |
| TGACGTAA | 0.449 | 0.368 | 0.364 | 0.407 | 0.441 | 0.389 | 0.385 | 0.0784 | 0.482 | 0.406 | 0.392 | 0.178 |  |
| AACTTGAC | 0.0775 |  | 0.105 | 0.0699 | 0.088 |  | 0.173 |  | 0.136 | 0.152 | 0.0683 | 0.425 |  |
| ATGTCAAC |  |  | 0.133 | 0.127 |  | 0.106 | 0.0828 |  | 0.0631 | 0.089 | 0.124 | 0.443 | 0.0563 |
| GATTGACC | 0.141 |  | 0.0576 |  | 0.14 |  |  |  | 0.0705 | 0.138 | 0.059 | 0.479 |  |
| GACGTCAA | 0.16 |  | 0.0759 | 0.0728 | 0.19 | 0.122 | 0.0988 |  | 0.139 | 0.126 | 0.0526 | 0.436 |  |
